This passage reports outcome and AC50 results from PubChem BioAssay (EPA / NIEHS).

The source made the active and inactive calls. Rule for the calls: active = hit-call score of the fitted dose curve at least 0.9, where 1 is the maximum; inactive = score below 0.9.

The assay in a line: CCTE_Shafer_MEA_acute_per_network_burst_spike_number_mean: CCTE's Neural Acute Assay for Average Number of Spikes in a Network Burst, Shafer Lab (AID 2284019). How it is done:
CCTE_Shafer_MEA_acute assay is conducted using Axion Biosystems 48 well microelectrode array (MEA) plates and Maestro recording system. Each well of the MEA plate contains a grid of 16 microelectrodes embedded in the culture surface. Electrically active cells, such as neurons, can be cultured over the electrodes, and electrical activity in these cells can be recorded extracellularly. The spontaneous firing of neurons is captured from each electrode on a microsecond timescale providing both temporally and spatially precise data. […] The CCTE_Shafer_MEA_acute assay uses primary cultures of rat cortical neurons. As these cultures mature over time, neural networks develop functional activity and form cohesive networks in which electrical activity can be highly coordinated. Baseline 40-minute recordings are made on days post-plating 13 or 15, followed by a secondary 40-minute recording after chemical exposure.CCTE_Shafer_MEA_acute_per_network_burst_spike_number_mean is a component of the CCTE_Shafer_MEA_acute assay. It measures the average number of spikes (action potential firings) in a network burst (temporally-clustered group of spikes across multiple electrodes) as the total number of spikes in a network burst divided by the number of network bursts during a recording in a microelectrode array (MEA) using Axion Biosystems Maestro 768 channel amplifier with the AxIS adaptive spike detector. The recordings before and after chemical treatment are used to calculate a percent change in the mean number of spikes in a network burst in each well.Data from the assay component CCTE_Shafer_MEA_acute_per_network_burst_spike_number_mean was analyzed into 1 assay endpoint. This assay endpoint, CCTE_Shafer_MEA_acute_per_network_burst_spike_number_mean, was analyzed in the negative analysis fitting direction relative to DMSO as the negative control and baseline of activity. Using a type of functional reporter, gain or loss-of-signal activity can be used to understand electrical activity.
Spontaneous activity in the cortical cultures was recorded using an Axion Biosystems Maestro 768 channel amplifier and Axion Integrated Studios (AxIS) v1.8 (or later) software. The amplifier recorded from all channels simultaneously (gain = 1200 x; sampling rate = 12.5 kHz/channel): raw signals were filtered with a Butterworth band-pass filter (300-5000 Hz), which filters out slower local field potentials leaving only fast potentials, i.e., "spikes", arising from extracellular currents associated with action potentials (Pine 2006; Wheeler and Nam 2011). On-line spike detection of filtered signals was conducted with the AxIS adaptive spike detector, using a threshold of 8x the root mean squared (rms) noise on each channel. Any electrodes with rms noise levels greater than 5 uV were grounded (e.g., no data were recorded). Once grounded, an electrode was grounded for the duration of the experiment. All recordings were conducted at 37 C. Wells were deemed usable if on the day of the exposure >/= 10 electrodes were active (defined as >/= 5 spikes/min). On DIV 13 or 15, a minimum of three wells from one cortical culture preparation were treated with each compound (0.03-40 uM). Prior to recording baseline activity, each mwMEA plate was placed in the Maestro at 37 C and allowed to sit for 20 min while firing rates stabilized. Baseline activity (40 min) was recorded before the addition of each compound. An additional 40 min of spontaneous activity was recorded in the presence of each compound. Changes in network parameters relative to baseline were assessed following compound treatment.
`C=C[Si](OCC)(OCC)OCC`: the outcome was inactive.

Consider `Cc1cc(C2(c3cc(C)c(O)cc3C)OS(=O)(=O)c3ccccc32)c(C)cc1O`, for which the AC50 is 25.9 µM (active).

In the case of `Nc1cc([N+](=O)[O-])ccc1O`, the AC50 was 0.0403 µM (active). Turning to `CCCCCCCCC=O`, the molecule was called inactive. The same measure, in the same setting: the same measure for `CC[Si](OC(C)=O)(OC(C)=O)OC(C)=O`: “inactive”. Consider `CC(=O)[C@H]1CC[C@H]2[C@@H]3CC=C4C[C@@H](O)CC[C@]4(C)[C@H]3CC[C@]12C`, for which the AC50 is 15 µM (active). For `CCC(=O)OCc1ccccc1`, the result was inactive. Regarding `COc1cc(C=O)ccc1OC(=O)C(C)C`, the AC50 was 3.8 µM (active). On to `CN(C)C(=N)N=C(N)N`, for which the result was inactive.

`NCCNCCN`: the outcome was inactive. Regarding `OC[C@H]1O[C@H](O[C@]2(CCl)O[C@H](CCl)[C@@H](O)[C@@H]2O)[C@H](O)[C@@H](O)[C@H]1Cl`, the result was inactive. Turning to `CC(C)(COC(=O)c1ccccc1)COC(=O)c1ccccc1`, the molecule was classed as inactive. Still for that read-out and setting: the same measure for `CC(=O)OCCC(C)CC(C)(C)C` (stereo unspecified): “inactive”; for `C=CCOC(=O)CCC1CCCCC1`: “inactive”; for `OC1OC[C@@H](O)[C@H](O)[C@H]1O` (stereo partly specified): “inactive”. Take `C[C@H]1C[C@@H]2[C@H]([C@@H](O)C[C@@]3(C)[C@H]2CC[C@]3(O)C(=O)CO)[C@@]2(C)C=CC(=O)C=C12`: the outcome was inactive.
